The text below walks through data of publication PMC7862700, “An all-to-all approach to the identification of sequence-specific readers for epigenetic DNA modifications on cytosine”.

Common to all, as to assay: DAPPL (digital affinity profiling via proximity ligation, sequencing); 10 mM Tris-HCl pH 7.5, 50 mM NaCl, 1 mM DTT, 4% glycerol, room temperature, 30 min; GST-TFs on glutathione beads, 16-mer random dsDNA library, 0.1% formaldehyde crosslink after washing; high values mean tight binding
The target in one experiment is T1, FEV (Homo sapiens, UniProt Q99581 1-238).
T1 sequence: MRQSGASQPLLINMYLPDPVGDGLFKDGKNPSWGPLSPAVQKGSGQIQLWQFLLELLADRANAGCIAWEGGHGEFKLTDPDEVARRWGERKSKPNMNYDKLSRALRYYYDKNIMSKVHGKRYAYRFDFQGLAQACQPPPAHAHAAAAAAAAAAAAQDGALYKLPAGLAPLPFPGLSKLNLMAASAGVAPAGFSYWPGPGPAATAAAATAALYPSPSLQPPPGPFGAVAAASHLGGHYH
Particulars: protein: recombinant; tags: N-terminal GST; dsDNA, one strand shown. The gist of the method: (§1)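 Binding signal is each hexamer's read frequency for a factor divided by its frequency in the tag-only sample. The factors were GST-fused human transcription factors from yeast, captured on glutathione beads, DNA-barcoded and pooled with that sample. Pools were incubated with 200 nmole of a random double-stranded 16-mer DNA library in Tris/NaCl/DTT/glycerol buffer at room temperature for 30 min, then washed, crosslinked with 0.1% formaldehyde, proximity-ligated with BsaI/T4 ligase (1 h, 37 °C), PCR-amplified and sequenced on an Illumina NextSeq500.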

Another experiment has as its target ETV5 (Homo sapiens, UniProt P41161 1-510). To be noted: protein: recombinant; tags: N-terminal GST; dsDNA, one strand shown. The method, boiled down:
as §1

The next experiment concerns the target HSF1 (Homo sapiens, UniProt Q00613 1-529). Particulars: protein: recombinant; tags: N-terminal GST; chain copies: 3; dsDNA, one strand shown. The gist of the method:
as §1

In the next experiment the target is T2, SPIC (Homo sapiens, UniProt Q8N5J4 1-248).
T2 sequence: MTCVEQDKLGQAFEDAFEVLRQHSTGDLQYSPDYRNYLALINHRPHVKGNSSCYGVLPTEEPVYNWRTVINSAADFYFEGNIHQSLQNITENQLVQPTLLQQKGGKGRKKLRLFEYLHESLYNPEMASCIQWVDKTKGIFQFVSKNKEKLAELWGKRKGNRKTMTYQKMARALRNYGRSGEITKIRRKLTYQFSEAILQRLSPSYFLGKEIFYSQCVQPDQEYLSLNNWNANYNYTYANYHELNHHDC
To be noted: protein: recombinant; tags: N-terminal GST; dsDNA, one strand shown. The gist of the method:
as §1

Another experiment concerns the target ELF4 (Homo sapiens, UniProt Q99607 1-663). Particulars: protein: recombinant; tags: N-terminal GST; dsDNA, one strand shown. The gist of the method: as §1
The target in a further experiment is T3, ELK4 (Homo sapiens, UniProt P28324-2 1-405).
T3 sequence: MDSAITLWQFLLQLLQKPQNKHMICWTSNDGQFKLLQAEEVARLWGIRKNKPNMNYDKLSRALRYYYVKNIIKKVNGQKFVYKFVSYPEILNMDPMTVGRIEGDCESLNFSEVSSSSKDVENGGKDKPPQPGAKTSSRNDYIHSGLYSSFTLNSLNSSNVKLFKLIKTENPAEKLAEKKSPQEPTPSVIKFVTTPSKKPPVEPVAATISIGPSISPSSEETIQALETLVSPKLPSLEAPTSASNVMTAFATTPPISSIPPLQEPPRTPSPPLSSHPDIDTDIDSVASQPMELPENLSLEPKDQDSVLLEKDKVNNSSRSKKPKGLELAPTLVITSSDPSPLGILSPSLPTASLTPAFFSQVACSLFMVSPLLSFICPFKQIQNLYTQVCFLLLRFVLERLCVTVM
Particulars: protein: recombinant; tags: N-terminal GST; dsDNA, one strand shown. The gist of the method: as §1

Another experiment deals with T4, ETV2 (Homo sapiens, UniProt O00321 1-342).
T4 sequence: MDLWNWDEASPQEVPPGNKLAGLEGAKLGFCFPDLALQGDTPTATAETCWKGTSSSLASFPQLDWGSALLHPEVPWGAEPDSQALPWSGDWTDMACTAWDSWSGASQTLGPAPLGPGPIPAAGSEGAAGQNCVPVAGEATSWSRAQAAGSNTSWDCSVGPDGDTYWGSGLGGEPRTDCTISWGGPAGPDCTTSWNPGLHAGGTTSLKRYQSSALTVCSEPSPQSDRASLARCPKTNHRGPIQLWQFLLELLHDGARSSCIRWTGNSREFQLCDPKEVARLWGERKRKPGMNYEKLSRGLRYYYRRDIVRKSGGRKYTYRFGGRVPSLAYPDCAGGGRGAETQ
To be noted: protein: recombinant; tags: N-terminal GST; dsDNA, one strand shown. The gist of the method: as §1

The next experiment concerns the target T5, ELF3 (Homo sapiens, UniProt P78545 1-371).
T5 sequence: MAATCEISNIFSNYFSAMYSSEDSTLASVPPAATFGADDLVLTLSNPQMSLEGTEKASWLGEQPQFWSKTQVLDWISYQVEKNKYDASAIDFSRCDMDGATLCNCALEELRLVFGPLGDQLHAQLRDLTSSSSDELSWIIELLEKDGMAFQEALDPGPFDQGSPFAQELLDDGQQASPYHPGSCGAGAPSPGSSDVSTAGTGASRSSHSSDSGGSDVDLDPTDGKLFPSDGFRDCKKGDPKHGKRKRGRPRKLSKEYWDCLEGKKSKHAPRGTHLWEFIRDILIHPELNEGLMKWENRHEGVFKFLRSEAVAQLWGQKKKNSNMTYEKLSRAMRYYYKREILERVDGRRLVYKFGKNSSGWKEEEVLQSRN
Particulars: protein: recombinant; tags: N-terminal GST; dsDNA, one strand shown. The gist of the method:
as §1

Another experiment deals with CRX (Homo sapiens, UniProt O43186 1-299). To be noted: protein: recombinant; tags: N-terminal GST; dsDNA, one strand shown. The gist of the method: as §1
CRX, sequence (O43186 whole entry): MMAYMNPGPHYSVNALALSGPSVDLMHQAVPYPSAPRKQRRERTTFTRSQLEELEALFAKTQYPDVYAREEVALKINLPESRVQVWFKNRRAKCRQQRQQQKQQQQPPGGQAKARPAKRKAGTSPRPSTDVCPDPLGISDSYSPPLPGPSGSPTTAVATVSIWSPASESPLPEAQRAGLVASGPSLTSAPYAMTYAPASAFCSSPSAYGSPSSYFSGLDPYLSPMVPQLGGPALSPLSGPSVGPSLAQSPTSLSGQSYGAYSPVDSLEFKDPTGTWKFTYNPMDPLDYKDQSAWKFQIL
Another experiment addresses ETV1 (Homo sapiens, UniProt P50549 1-477). Particulars: protein: recombinant; tags: N-terminal GST; dsDNA, one strand shown. The method, boiled down: as §1
Another experiment addresses T6, ERF (Homo sapiens, UniProt P50548 1-548).
T6 sequence: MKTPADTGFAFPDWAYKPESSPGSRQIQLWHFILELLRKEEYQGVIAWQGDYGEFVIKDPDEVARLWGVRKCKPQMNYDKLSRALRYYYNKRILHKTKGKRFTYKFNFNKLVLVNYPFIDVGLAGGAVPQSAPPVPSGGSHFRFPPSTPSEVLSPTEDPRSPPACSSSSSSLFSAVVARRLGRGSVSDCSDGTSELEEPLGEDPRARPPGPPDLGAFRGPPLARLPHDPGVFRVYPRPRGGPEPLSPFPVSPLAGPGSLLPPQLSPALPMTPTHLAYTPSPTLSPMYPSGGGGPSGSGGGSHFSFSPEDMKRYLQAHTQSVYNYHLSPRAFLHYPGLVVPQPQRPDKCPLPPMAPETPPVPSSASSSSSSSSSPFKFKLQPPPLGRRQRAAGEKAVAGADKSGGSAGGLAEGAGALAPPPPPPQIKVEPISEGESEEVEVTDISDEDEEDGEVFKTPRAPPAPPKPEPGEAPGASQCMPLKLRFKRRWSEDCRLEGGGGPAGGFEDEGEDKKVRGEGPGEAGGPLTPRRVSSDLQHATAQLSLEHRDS
Particulars: protein: recombinant; tags: N-terminal GST; dsDNA, one strand shown. The method, boiled down: as §1

The next experiment has as its target T7, ETV3L (Homo sapiens, UniProt Q6ZN32 1-361).
T7 sequence: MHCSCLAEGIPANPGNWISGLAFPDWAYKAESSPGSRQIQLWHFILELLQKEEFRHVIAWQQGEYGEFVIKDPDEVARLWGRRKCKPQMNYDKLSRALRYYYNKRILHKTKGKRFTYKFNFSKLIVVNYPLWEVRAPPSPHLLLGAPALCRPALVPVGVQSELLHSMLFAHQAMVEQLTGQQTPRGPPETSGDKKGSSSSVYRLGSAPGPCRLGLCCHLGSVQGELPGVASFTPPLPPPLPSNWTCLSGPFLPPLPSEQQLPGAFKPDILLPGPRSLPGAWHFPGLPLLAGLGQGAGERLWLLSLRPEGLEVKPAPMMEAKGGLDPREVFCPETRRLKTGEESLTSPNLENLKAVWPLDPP
To be noted: protein: recombinant; tags: N-terminal GST; dsDNA, one strand shown. The method, boiled down: as §1

In another experiment the target is T8, ETS2 (Homo sapiens, UniProt P15036 1-469).
T8 sequence: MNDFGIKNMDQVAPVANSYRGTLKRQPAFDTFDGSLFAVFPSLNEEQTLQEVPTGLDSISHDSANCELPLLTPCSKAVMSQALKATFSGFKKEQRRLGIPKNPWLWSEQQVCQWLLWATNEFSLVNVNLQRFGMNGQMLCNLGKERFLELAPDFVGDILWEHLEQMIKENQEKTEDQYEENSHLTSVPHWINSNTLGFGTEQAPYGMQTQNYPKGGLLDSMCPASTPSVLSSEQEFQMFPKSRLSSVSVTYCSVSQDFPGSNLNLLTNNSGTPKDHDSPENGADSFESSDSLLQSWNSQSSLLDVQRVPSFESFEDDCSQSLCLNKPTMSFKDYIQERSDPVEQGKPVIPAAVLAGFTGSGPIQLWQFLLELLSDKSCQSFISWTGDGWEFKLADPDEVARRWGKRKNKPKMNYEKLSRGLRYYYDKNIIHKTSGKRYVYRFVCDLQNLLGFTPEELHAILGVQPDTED
To be noted: protein: recombinant; tags: N-terminal GST; dsDNA, one strand shown. The gist of the method:
as §1

Another experiment concerns the target T9, SPDEF (Homo sapiens, UniProt O95238 1-335).
T9 sequence: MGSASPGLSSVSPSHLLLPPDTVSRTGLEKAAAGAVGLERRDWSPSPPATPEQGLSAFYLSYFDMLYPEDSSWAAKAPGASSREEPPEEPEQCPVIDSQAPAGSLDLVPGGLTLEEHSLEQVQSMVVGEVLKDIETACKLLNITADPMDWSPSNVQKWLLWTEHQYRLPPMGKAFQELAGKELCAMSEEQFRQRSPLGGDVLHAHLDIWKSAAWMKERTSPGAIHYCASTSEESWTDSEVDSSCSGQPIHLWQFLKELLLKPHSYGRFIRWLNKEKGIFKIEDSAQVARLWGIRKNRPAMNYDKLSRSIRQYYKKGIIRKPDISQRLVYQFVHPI
To be noted: protein: recombinant; tags: N-terminal GST; dsDNA, one strand shown. The method, boiled down:
as §1

In a further experiment the target is T10, ETV7 (Homo sapiens, UniProt Q9Y603 1-341).
T10 sequence: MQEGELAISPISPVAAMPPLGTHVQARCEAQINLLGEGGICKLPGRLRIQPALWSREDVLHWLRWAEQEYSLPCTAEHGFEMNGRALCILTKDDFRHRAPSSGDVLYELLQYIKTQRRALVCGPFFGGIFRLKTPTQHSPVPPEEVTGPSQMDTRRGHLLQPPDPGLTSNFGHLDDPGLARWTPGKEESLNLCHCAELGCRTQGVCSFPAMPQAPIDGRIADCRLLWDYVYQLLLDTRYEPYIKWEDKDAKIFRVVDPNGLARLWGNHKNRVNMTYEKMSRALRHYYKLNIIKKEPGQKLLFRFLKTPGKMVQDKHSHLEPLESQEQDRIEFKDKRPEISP
Particulars: protein: recombinant; tags: N-terminal GST; dsDNA, one strand shown. The method, boiled down:
as §1

The next experiment deals with T11, ELF5 (Homo sapiens, UniProt Q9UKW6-2 1-255).
T11 sequence: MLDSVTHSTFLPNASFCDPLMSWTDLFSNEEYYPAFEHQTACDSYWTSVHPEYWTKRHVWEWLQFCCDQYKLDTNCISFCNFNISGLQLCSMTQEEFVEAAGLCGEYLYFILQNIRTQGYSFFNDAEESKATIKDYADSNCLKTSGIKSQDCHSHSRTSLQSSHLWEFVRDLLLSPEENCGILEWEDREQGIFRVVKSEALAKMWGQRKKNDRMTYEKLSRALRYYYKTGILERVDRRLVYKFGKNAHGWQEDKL
Particulars: protein: recombinant; tags: N-terminal GST; dsDNA, one strand shown. The method, boiled down:
as §1

A further experiment addresses T12, ETV3 (Homo sapiens, UniProt P41162-2 1-143).
T12 sequence: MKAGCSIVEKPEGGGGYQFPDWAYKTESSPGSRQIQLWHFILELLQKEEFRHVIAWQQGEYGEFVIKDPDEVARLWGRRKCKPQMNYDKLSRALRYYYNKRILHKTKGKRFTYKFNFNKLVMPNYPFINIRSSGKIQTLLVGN
To be noted: protein: recombinant; tags: N-terminal GST; dsDNA, one strand shown. The gist of the method:
as §1

For a further experiment, the target named is ETV6 (Homo sapiens, UniProt P41212 1-452). Particulars: protein: recombinant; tags: N-terminal GST; dsDNA, one strand shown. The method, boiled down:
as §1

ETV6, sequence (P41212 whole entry): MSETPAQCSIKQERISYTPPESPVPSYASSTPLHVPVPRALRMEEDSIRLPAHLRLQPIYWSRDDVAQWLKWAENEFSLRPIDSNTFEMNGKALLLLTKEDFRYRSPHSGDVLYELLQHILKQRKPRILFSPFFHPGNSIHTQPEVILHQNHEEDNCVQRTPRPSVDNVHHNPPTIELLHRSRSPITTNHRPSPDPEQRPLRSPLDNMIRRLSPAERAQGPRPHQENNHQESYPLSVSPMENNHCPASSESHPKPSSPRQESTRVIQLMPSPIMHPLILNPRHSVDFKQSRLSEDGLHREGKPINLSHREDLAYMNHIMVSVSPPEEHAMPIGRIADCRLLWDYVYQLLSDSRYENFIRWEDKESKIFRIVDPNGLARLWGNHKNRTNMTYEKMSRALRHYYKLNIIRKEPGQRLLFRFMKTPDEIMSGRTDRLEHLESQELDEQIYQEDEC
ETV5, sequence (P41161 whole entry): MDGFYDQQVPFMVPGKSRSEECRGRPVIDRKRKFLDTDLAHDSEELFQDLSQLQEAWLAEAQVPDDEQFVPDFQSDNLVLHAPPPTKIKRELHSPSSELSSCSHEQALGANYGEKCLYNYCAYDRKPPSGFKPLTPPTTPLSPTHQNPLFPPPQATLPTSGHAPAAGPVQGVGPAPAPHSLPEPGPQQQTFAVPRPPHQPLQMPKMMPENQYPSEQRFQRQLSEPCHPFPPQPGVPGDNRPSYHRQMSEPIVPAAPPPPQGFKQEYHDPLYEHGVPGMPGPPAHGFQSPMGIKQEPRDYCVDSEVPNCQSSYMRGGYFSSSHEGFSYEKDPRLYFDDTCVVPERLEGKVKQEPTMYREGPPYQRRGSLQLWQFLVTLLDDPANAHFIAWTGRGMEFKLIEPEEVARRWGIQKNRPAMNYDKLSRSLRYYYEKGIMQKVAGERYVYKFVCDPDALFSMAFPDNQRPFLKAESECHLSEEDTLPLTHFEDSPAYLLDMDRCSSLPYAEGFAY
ELF4, sequence (Q99607 whole entry): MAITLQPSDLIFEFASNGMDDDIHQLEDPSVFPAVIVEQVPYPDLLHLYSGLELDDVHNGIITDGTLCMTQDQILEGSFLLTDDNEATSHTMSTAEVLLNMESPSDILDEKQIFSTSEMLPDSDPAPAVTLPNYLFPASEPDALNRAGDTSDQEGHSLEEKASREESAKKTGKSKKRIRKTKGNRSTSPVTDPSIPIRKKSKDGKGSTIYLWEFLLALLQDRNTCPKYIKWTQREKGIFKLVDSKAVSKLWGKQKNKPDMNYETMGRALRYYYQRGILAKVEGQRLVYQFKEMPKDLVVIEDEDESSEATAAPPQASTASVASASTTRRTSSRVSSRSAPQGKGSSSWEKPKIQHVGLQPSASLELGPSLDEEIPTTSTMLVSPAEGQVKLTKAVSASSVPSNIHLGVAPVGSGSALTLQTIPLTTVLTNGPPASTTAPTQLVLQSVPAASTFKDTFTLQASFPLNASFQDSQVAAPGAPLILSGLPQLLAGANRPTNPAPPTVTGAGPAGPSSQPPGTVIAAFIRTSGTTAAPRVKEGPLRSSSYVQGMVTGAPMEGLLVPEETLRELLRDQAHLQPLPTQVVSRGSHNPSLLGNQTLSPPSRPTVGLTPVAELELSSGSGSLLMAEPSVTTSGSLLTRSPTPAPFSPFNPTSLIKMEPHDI
ETV1, sequence (P50549 whole entry): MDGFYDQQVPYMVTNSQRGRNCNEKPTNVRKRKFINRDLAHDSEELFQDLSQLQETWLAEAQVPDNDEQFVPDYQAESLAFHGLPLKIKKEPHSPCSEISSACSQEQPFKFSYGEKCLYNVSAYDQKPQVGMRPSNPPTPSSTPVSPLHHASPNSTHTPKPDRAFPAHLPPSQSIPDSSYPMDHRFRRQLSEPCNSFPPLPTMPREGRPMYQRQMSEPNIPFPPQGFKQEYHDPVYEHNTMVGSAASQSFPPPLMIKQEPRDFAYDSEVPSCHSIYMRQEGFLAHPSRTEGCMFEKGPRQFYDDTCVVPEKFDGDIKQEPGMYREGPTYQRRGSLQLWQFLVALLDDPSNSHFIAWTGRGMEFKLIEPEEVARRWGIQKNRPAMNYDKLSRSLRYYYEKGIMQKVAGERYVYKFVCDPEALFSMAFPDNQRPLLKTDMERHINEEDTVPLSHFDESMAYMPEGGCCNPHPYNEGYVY
HSF1, sequence (Q00613 whole entry): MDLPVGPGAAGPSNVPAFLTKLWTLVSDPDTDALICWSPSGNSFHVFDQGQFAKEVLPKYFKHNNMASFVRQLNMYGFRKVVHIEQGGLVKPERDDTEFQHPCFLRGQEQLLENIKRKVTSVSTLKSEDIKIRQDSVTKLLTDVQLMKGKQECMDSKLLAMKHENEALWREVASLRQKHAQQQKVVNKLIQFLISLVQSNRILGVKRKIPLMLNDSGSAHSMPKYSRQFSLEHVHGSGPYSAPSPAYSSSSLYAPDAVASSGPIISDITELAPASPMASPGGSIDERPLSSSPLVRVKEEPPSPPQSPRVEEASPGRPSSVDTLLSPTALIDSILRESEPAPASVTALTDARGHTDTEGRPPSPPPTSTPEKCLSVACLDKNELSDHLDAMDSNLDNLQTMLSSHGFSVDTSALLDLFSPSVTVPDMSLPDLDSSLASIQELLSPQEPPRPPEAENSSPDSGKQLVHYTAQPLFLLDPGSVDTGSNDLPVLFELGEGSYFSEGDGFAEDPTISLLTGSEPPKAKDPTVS

With ACTATA, the binding signal in the experiment with FEV is 1.29 fold enrichment (6-mer frequency, TF over GST control); in the experiment with ETV5 it was 1.33 fold enrichment (6-mer frequency, TF over GST control); with HSF1, 1.26 fold enrichment (6-mer frequency, TF over GST control); with SPIC it was 1.26 fold enrichment (6-mer frequency, TF over GST control); with ELF4 it was 1.3 fold enrichment (6-mer frequency, TF over GST control); with ELK4, 1.42 fold enrichment (6-mer frequency, TF over GST control). The binding signal in the experiment with ETV2 is 1.3 fold enrichment (6-mer frequency, TF over GST control); with ELF3, 1.38 fold enrichment (6-mer frequency, TF over GST control); with CRX it was 1.4 fold enrichment (6-mer frequency, TF over GST control); in the experiment with ETV1, 1.26 fold enrichment (6-mer frequency, TF over GST control); in the experiment with ERF, 1.29 fold enrichment (6-mer frequency, TF over GST control); in the experiment with ETV3L it was 1.24 fold enrichment (6-mer frequency, TF over GST control). In addition, the binding signal in the experiment with ETS2 was 1.36 fold enrichment (6-mer frequency, TF over GST control); with SPDEF, 1.42 fold enrichment (6-mer frequency, TF over GST control); with ETV7, 1.28 fold enrichment (6-mer frequency, TF over GST control); with ELF5 it was 1.35 fold enrichment (6-mer frequency, TF over GST control); with ETV3, 1.33 fold enrichment (6-mer frequency, TF over GST control); in the experiment with ETV6, 1.31 fold enrichment (6-mer frequency, TF over GST control).
